Most compounds without a hit are left out; they make up all but 2.9% or so of the library.
GLP1R cytotox: cytotoxicity counter-screen for GLP-1 receptor inverse agonists | HEK293 cAMP-luciferase reporter cells, luminescence, 24 h | Potency, µM (highest dose often 38.3 µM), most hits filed as inhibitors | 410,000 compounds, 0.13% hits;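 also: loss of luciferase light is scored as toxicity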
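Seeding density was 200 cells/uL; after overnight-length (12 h) culture, 23 nL compounds went on for 24 h at 37 °C. Readout used a luciferase detection reagent, luminescence taken after 12 min at room temperature.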
ClpP mod: qHTS Assay for Activators of ClpP. purified B. subtilis ClpP, FRET peptide cleavage, 20 min. 340,000 compounds, 1.9% hits. ATP-dependent Clp protease proteolytic subunit (Bacillus subtilis (strain 168)), P80244. Potency, µM (top dose mostly 57.5 µM); active = well fitted falling curve with a large enough effect; inconclusive = small, poorly fitted or top-dose-only effect; inactive = no such curve, though single readings can be large or run the other way; also: the source files actives as falling curves though it sought activators and does not explain the sign; nearly all actives have a fitted effect of over 65% in size
Target sequence (P80244 whole entry, looked up): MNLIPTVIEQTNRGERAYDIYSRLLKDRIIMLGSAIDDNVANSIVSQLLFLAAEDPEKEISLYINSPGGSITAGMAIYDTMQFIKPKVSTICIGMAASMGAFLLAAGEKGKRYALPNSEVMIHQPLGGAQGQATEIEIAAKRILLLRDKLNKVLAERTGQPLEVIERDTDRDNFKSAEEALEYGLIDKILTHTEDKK
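ClpP 10 microg/mL final, pH 8 Tris/KCl buffer with BSA, glycerol, Tween-20; compound pinned in; FRET-FV substrate; RT 20 min; Ex320/Em430; ΔFRET vs ADEP 5.8 microM, DMSO, no enzyme.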
LDHA inh: LDHA (human) enzyme inhibition; P00338; purified LDHA, NADH/diaphorase-resazurin fluorescence; hits give low values; activity change, % (values are at about 110 or 230 µM); 480,000 compounds, 0.15% hits; AID 1347041; in the data active = activity change below about -30%; inconclusive = mostly about -25% to -30%
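Human LDH5 at 2 nM final in Tris HCl pH 7.4 with 0.06 mM NADH and 0.2 mM pyruvate, reacted 5 minutes at room temperature. Remaining NADH coupled via diaphorase/resazurin; resorufin fluorescence read at 0 and 20 minutes, normalized to enzyme-free and DMSO wells.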
GLP1R inv ag: GLP-1 receptor (human) inverse agonism | P43220 | HEK293 GLP-1R CRE-luciferase, luminescence, 24 h; GLP-1R form is constitutively active | Potency, µM (doses to about 38.3 µM), usual class: inhibitors | 410,000 compounds, 1.6% hits | AID 624417; also: nearly all actives have a fitted effect of over 55% in size
Target sequence (P43220 whole entry, looked up): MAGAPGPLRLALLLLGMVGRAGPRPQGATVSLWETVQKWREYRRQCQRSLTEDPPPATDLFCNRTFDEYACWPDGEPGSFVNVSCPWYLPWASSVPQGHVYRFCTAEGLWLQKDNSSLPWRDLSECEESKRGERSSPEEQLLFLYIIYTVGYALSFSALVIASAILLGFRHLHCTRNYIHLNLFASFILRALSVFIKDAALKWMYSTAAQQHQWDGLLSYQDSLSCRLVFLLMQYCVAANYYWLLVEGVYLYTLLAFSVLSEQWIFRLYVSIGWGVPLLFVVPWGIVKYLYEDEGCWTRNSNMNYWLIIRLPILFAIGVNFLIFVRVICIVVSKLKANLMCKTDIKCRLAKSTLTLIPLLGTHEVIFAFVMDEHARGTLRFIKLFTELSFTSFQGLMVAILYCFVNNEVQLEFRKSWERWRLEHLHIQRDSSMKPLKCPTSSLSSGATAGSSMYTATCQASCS
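Constitutively active GLP-1R drives a cAMP-responsive luciferase in stably transfected HEK293 cells; test compounds are added after overnight (12 h) attachment and left 24 hr, and signal loss in luminescence marks inhibition.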
p53 reactivation: re-activators of mutant p53. Potency, µM (top dose mostly 92.2 µM), actives largely listed as activators. AID 504706. 320,000 compounds, 0.063% hits. H1299 p53-A138V BP100-luciferase reporter, luminescence, 24 h; also: nearly all actives have a fitted effect of over 45% in size
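H1299 (p53-null), stable ts p53-A138V + BP100-Luc; 1000 cells/well, Opti-MEM/10% FBS; cpd 4 pt, 1:5; 24 h, 37 deg C, 5% CO2; detection reagent 10 min RT; luminescence.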
GLP1R ag: agonists of human GLP-1 receptor; P43220; Potency, µM (doses to about 45.6 µM), most hits filed as activators; 380,000 compounds, 0.007% hits; HEK293 GLP-1R CRE-luciferase, luminescence, 4-6 h; cells express a hypersensitive GLP-1R form
Hits are given with their value; n = inactive; u = inconclusive; x = not tested or not shown; ! = not active in a repeat; [ ] = remark or other dose. Unless noted, calls follow the shape of the dose curve; as a rule, active = well fitted curve in the direction sought with a large enough effect; inconclusive = small, poorly fitted or top-dose-only effect, or another doubt; inactive = no such curve, though single readings can be large; an effect the other way counts as inactive or inconclusive.

SMILES	GLP1R cytotox	ClpP mod	LDHA inh	GLP1R inv ag	p53 reactivation	GLP1R ag
CCOc1ccccc1NC(=O)CC1Nc2ccccc2NC1=O (centres undefined)	n	25µM	n	u	n	n
C=CCNC(=O)N1CCCC(C(=O)c2cccc(OC(C)C)c2)C1 (centres undefined)	n	x	n	u	u	n
O=C(Nc1cccc(Cl)c1)c1ccc(NCCCN2CCOCC2)c([N+](=O)[O-])c1	n	n	n	5µM	n	n
N#Cc1ccc(N2C(=O)[C@@H]3C(C(=O)c4cnccn4)=NN[C@@H]3C2=O)cc1	n	x	n	n	n	n
CCN(CC)c1ccc(C2C(C(N)=O)=C(C)Nc3ncnn32)cc1 (centres undefined)	n	n	n	n	x	n
CC1(c2nnc(Cc3ccccc3)o2)CC(c2cccc([N+](=O)[O-])c2)=NO1 (centres undefined)	n	n	n	n	n	n
Cc1ccc(S(=O)(=O)NCc2ccccc2)cc1C(=O)N(C)Cc1ccc(F)cc1	n	n	n	n	n	n
Cc1cc2cc(CCNC(=O)CC(C)C)c(=O)[nH]c2cc1C	x	x	x	x	n	x
CCO[C@H]1OC(C(=O)N2CCN(Cc3ccccc3)CC2)=C[C@@H](C2CCCCC2)[C@@H]1CCCO	n	n	n	u	n	n
O=C(c1ccccc1)c1c[nH]c(C(=O)NNc2ccccc2)c1	n	x	n	2.5µM	n	n
COc1cc(NC(=S)N2CCC(C(O)(c3ccccc3)c3ccccc3)CC2)cc(OC)c1	n	n	n	10µM	n	n
Cc1ccc(C(=O)OCCN2CCN(c3ncc(C(F)(F)F)cc3Cl)CC2)cc1	n	14µM	n	u	n	n
COc1cccc(NC(=O)c2oc3ccc(S(=O)(=O)N(C)C4CCCCC4)cc3c2C)c1	n	25.1µM	n	u	x	x
O=C(Nc1cccc(F)c1)C1CCN(C(=O)c2ccc(Cl)cc2)CC1	n	25µM	n	u	n	n
COc1cccc(/C=N/n2c(N)c(S(=O)(=O)c3cccs3)c3nc4ccccc4nc32)c1OC	n	2.82µM	n	n	n	n
C=C(C)CNC(=S)N/N=C/C1=CCC2CC1C2(C)C (centres undefined)	u	n	n	5µM	n	n
CC(C)OCCCNC(=S)N1CCC(C(=O)c2ccc(Cl)cc2)CC1	n	n	n	u	x	n
Cc1ccccc1-c1nnc(-c2ccc(C(=O)NCC3CCCO3)cc2)o1 (centres undefined)	x	x	n	x	x	x
O=S(=O)(c1ccccc1)N(Cc1nc(-c2ccccc2)no1)C1CCCCC1	n	n	n	6.3µM	n	n
Cc1[nH]c2ccccc2c1CCNS(=O)(=O)c1ccc(S(N)(=O)=O)cc1	n	n	n	n	n	n
Cc1ccc(S(=O)(=O)NC(CC(C)C)C(=O)NCC(c2ccco2)N2CCCCC2)cc1 (centres undefined)	n	n	n	4.5µM	n	n
O=C(CNC(=S)N(Cc1ccccc1)Cc1cccs1)NCc1ccc(F)cc1	n	x	n	2.82µM	n	n
Cc1cccc(N(Cc2cc3ccc(C)cc3[nH]c2=O)S(=O)(=O)c2ccccc2)c1	n	25.1µM	n	u	n	n
CCOC(=O)c1cc2c(n(-c3ccccc3)c1=O)CC(C)(C)CC2=O	n	12.6µM	n	u	n	n
CC1=C(C(=O)OC(C)C)C(c2c[nH]c3ccccc23)n2ncnc2N1 (centres undefined)	n	n	n	u	n	n
SMILES	GLP1R cytotox	ClpP mod	LDHA inh	GLP1R inv ag	p53 reactivation	GLP1R ag
Cc1ccccc1NC(=O)N1CCCC(c2nc(-c3ccc(C(C)C)cc3)no2)C1 (centres undefined)	n	n	n	u	44.7µM	n
Cc1ccc(Cn2c(=O)c3cccnc3n(CC(=O)Nc3cccc(C(F)(F)F)c3)c2=O)cc1	n	32µM!	n	u	n	n
COCCN(C/C=C/c1ccccc1)C/C=C/c1ccccc1	n	n	n	u	n	n
Cc1ccc2occ(CC(=O)N(Cc3ccc(Cl)cc3)C3CCS(=O)(=O)C3)c2c1 (centres undefined)	n	n	n	11.2µM	x	x
COc1ccc(OCc2ccc(-c3nc(C#N)c(N4CCCCC4)o3)o2)cc1	n	28µM	n	u	x	x
CCO/C=C1/C(=O)N(c2ccc(OC)cc2)C(=O)c2ccccc21	n	n	n	n	n	n
Cc1ccc(NC(=O)N(CCCN2CCOCC2)Cc2cc3cc4c(cc3[nH]c2=O)OCO4)cc1	n	n	n	n	n	n
Cc1cc(Br)ccc1NC(=O)c1cc2c(s1)-c1ccccc1SC2	n	14µM	n	10µM	x	x
CCCn1c(SCN2C(=O)c3ccccc3C2=O)nc2cc(Cl)ccc2c1=O	n	25µM	n	n	n	n
COc1ccc(NC(=O)CC2C(=O)N(C)C(=S)N2Cc2cccs2)cc1 (centres undefined)	n	n	n	u	n	n
O=c1c2ccccc2c(-c2ccccc2)nn1-c1ccc(Cl)c(Cl)c1	n	u	n	u	n	n
COc1ccc(N2C(=O)C3C4C=CC(C4)C3C2=O)c(OC)c1 (centres undefined)	n	n	n	n	n	n
COCCNc1nc(Oc2ccc(NC(C)=O)cc2)c2sc(-c3ccccc3)cc2n1	n	32µM	n	n	x	n
Cc1nc2nc(COc3ccccc3)nn2c(C)c1Cl	n	14µM	n	n	n	n
Cc1ccc(OCCCCCCN2CCNCC2)c(Br)c1	u	n	n	2.8µM	x	n
COc1ccc(C(=O)c2coc(-c3ccccc3C(=O)O)c2C(=O)O)cc1	n	n	n	n	n	n
Cc1ccc(NC(=S)N2CCCC(c3nc4ccc(C)cc4[nH]3)C2)c(C)c1 (centres undefined)	u	n	n	u	n	n
Cn1cc(C2NC(=O)c3ccccc3N2)c2ccccc21 (centres undefined)	u	28.2µM	n	u	x	n
CC(C)CCNC(=O)C1CCN(c2nc3ccccc3o2)CC1	n	n	n	n	n	n
CC1=CC(C)(C)N(C(=O)CSc2nncn2C)c2ccccc21	n	n	n	n	n	n
O=C1[C@@H]2Cc3c([nH]c4ccccc34)C(c3ccccc3)N2C(=O)CN1C1CC1 (some centres undefined)	n	x	n	n	n	n
CCOc1ccccc1CNC(=O)c1ccc(Cn2c(SCc3ccccc3)nc3cccnc32)cc1	n	15.8µM	n	n	x	x
Cc1ccc(N2C(=O)N(CC(=O)Nc3ccc([N+](=O)[O-])cc3)C(=O)C2C)cc1 (centres undefined)	n	n	n	11µM	n	n
COC(=O)c1ccccc1NC(=O)N1c2ccccc2Sc2ccccc21	n	u	n	10µM	n	n
Nc1nc(-c2ccc(Br)cc2)c(S(=O)(=O)c2ccccc2)s1	n	n	n	u	n	n
CCc1sc(C(=O)Nc2cc(Cl)ccc2N2CCCCC2)cc1C	n	22.4µM	n	n	n	n
